This is a sample that favours compounds with a hit; in the whole collection about 1.1% have one here.
PI4K2A block: inhibitors of human PI4K2A | purified PI4K2A, ADP-Glo luminescence, 1 h; stronger effect = lower value | activity change, negative = inhibition, % at 76.9 µM | actives 0.13% (n = 420,000); in the data active = activity change below about -50%; inconclusive = mostly about -30% to -49%;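 note: -100% = wells without enzyme as full effect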
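Compounds are screened against recombinant PI4K2A using PI as substrate and ATP, the latter dispensed at 300 microM. Reactions run one hour at ambient temperature before ADP-Glo detection; full inhibition defined by wells lacking enzyme.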
GALK inhibitor: inhibitors of human galactokinase; Purified GALK, Kinase-Glo residual ATP luminescence; P51570; actives 0.007% (n = 270,000); Potency, µM (titrated, usually from 57.5 µM), for the others: at the highest dose activity change, negative = inhibition, hits mostly inhibitors; note: potency is the fitted concentration of half-maximal effect
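5 nM enzyme, 35 uM ATP, 100 uM galactose, 20 mM HEPES pH8.0, 5 mM MgCl2; 1 h RT; residual ATP by Kinase-Glo Plus luminescence, qHTS format.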
rTrxR1 inhibitor: inhibitors of rat thioredoxin reductase 1. recombinant rTrxR1, NADPH fluorescence consumption, selenite substrate. O89049. Potency, µM (series often up to 114 µM), inactives show at the top dose activity change, negative = inhibition, usual class: inhibitors. actives 1% (n = 390,000). AID 588453; note: potency is the fitted concentration of half-maximal effect; nearly all actives have a fitted effect of over 65% in size
Target sequence (O89049 whole entry, looked up): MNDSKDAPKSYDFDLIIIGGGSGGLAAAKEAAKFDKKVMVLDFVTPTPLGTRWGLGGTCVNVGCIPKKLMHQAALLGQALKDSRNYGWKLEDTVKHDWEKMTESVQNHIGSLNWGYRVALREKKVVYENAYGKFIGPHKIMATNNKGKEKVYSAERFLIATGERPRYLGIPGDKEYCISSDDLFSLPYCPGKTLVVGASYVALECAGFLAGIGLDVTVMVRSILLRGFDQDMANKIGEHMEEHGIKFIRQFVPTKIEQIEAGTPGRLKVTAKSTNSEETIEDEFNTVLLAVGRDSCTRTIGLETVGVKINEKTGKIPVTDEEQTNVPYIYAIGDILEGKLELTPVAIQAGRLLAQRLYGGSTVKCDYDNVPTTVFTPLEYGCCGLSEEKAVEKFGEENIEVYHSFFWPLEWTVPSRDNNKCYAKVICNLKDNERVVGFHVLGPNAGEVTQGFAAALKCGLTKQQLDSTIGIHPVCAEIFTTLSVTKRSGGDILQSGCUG
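Rat TrxR1 (90 nM in the dispensed reagent) was pre-reduced with 400 uM NADPH for 5 min at room temperature, then incubated with compound for 15 min. After 400 uM selenite was added, NADPH fluorescence (Ex 340/Em 450 nm) was followed for 8 min.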
TrxR1 substrate: is turned over as a substrate by rat TrxR1; purified TrxR1 substrate turnover, NADPH consumption readout; AID 588456; actives 0.01% (n = 390,000); Potency, µM (highest dose often 114 µM), for inactives: at the top dose activity change, negative = substrate turnover; O89049; note: potency is the fitted concentration of half-maximal effect; nearly all actives have a fitted effect of over 50% in size
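Rat TrxR1, dispensed at 90 nM, was prereduced with 400 uM NADPH (final) for 5 min at ~22 deg C, then incubated with compound 15 min before 400 uM selenite. A first-read NADPH fluorescence drop versus no-compound background flagged substrates.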
An asterisk follows results filed as active; [ ] = another dose, or the depositor's remark. Unless noted, calls come from the whole dose curve; as a rule, active = well fitted curve in the direction sought with a large enough effect; inconclusive = small, poorly fitted or top-dose-only effect, or another doubt; inactive = no such curve, though single readings can be large; an effect the other way counts as inactive or inconclusive. Unless noted, % is set by controls: 0 for no effect and ±100 for the full control effect.

Screening Cc1cc(C(=O)N/N=C/c2ccc(N(C)C)o2)cs1 returned PI4K2A block -2, GALK inhibitor -6%, rTrxR1 inhibitor 14µM* and TrxR1 substrate 2%.
For CCCNC(=O)C/C(C)=N/NC(=O)C(=O)Nc1ccccn1 the results were PI4K2A block 0, GALK inhibitor 11%, rTrxR1 inhibitor 63µM* and TrxR1 substrate 2%.
COc1cc(C(=O)NNC(=O)/C=C/c2ccco2)cc(OC)c1OC was read as PI4K2A block 0, rTrxR1 inhibitor 56µM* and TrxR1 substrate -5%.
For O=C1NC(c2ccccc2)=C(c2ccccc2)C1=O the results were PI4K2A block -2, rTrxR1 inhibitor -15% and TrxR1 substrate -6%.
Screening Cc1ccccc1N1C(=O)c2sc3nc4c(c(=O)n3c2C1=O)CCC4 returned PI4K2A block 3, GALK inhibitor 0%, rTrxR1 inhibitor 8.9µM* and TrxR1 substrate -9%.
COCCNC(=O)CS(=O)Cc1nc(-c2ccccc2C)oc1C (stereo not given) was read as PI4K2A block 2, GALK inhibitor 2%, rTrxR1 inhibitor 16µM* and TrxR1 substrate 7%.
Cc1nc(-c2ccccc2)sc1CCNS(=O)(=O)c1ccc(Br)cc1 was read as PI4K2A block 5, rTrxR1 inhibitor 9%[57.1 µM] and TrxR1 substrate -5%[57.1 µM].
For NS(=O)(=O)c1cccc(NC(=S)NC(=O)C23CC4CC(CC(C4)C2)C3)c1 the results were PI4K2A block 0, GALK inhibitor -2%, rTrxR1 inhibitor 40µM* and TrxR1 substrate -10%.
For NS(=O)(=O)c1ccc2c(c1)C1C=CCC1C(C1CC=CCC1)N2 (stereo not given) the results were PI4K2A block -13, GALK inhibitor -7%, rTrxR1 inhibitor 40µM* and TrxR1 substrate 1%.
Screening O=[N+]([O-])c1ccc(S(=O)(=O)CC(CN2CCOCC2)N2CCOCC2)cc1 (stereo not given) returned PI4K2A block 6, GALK inhibitor -2%, rTrxR1 inhibitor 4% and TrxR1 substrate -1%.
O=Cc1cccc(Oc2ncccn2)c1 was read as PI4K2A block 4, GALK inhibitor 6%, rTrxR1 inhibitor 16% and TrxR1 substrate -2%.
`O=S(=O)(/C=C/C=C/S(=O)(=O)c1ccccc1)c1ccccc1` gave PI4K2A block 7, rTrxR1 inhibitor 2µM* and TrxR1 substrate 12%[57.1 µM].
CC1(c2nnc(Cc3ccccc3)o2)CC(c2ccc(C#N)cc2)=NO1 (stereo not given) was read as PI4K2A block -2, rTrxR1 inhibitor 16µM* and TrxR1 substrate 6%.
For CCOc1ccc(CNC(=O)c2ccc(-c3nc(CS(=O)(=O)c4ccccc4)c(C)o3)cc2)cc1 the results were PI4K2A block -1, rTrxR1 inhibitor -4% and TrxR1 substrate -4%.
For COc1ccc(C2=CC3=C(Br)C(=O)C(C)(OC(=O)c4cccs4)C(=O)C3=CO2)cc1 (stereo not given) the results were PI4K2A block -2, rTrxR1 inhibitor 50µM* and TrxR1 substrate -13%.
`O=C(CCl)NC(=O)NC12CC3CC(CC(C3)C1)C2` gave PI4K2A block 7, GALK inhibitor -6%, rTrxR1 inhibitor 14µM* and TrxR1 substrate 8%.
`CCCOc1cccc(C(=O)NC(=S)Nc2cccc(C(F)(F)F)c2)c1` gave PI4K2A block 0, GALK inhibitor 1%, rTrxR1 inhibitor 4% and TrxR1 substrate 1%.
Cc1nn(-c2ccccc2)c(C)c1/C=C/C(=O)OCC(=O)Nc1ccc(C(N)=O)cc1 was read as PI4K2A block 2, rTrxR1 inhibitor 3% and TrxR1 substrate -2%.
For COCC(=O)N(c1ccc(C(C)(C)C)cc1)C(C(=O)NC(C)(C)C)c1cccnc1 (stereo not given) the results were PI4K2A block -2.
Screening COC(=O)C(CCSC)NC(=O)C1CCN(c2ncnc3c2nc2n3CCCCC2)CC1 (stereo not given) returned PI4K2A block -1, rTrxR1 inhibitor 10% and TrxR1 substrate 3%.
`O=C(CCl)N=c1sccn1Cc1ccccc1Cl` gave PI4K2A block 7, GALK inhibitor -2%, rTrxR1 inhibitor 25µM* and TrxR1 substrate 3%.
`COc1cc2oc(=O)c(CC(=O)N3CCCCC3)c(C)c2cc1OC` gave PI4K2A block -4, rTrxR1 inhibitor 16µM* and TrxR1 substrate 782%.
N#CC(C#N)=Cc1cn(-c2ncc(C(F)(F)F)cc2Cl)c2ccccc12 was read as PI4K2A block 55, GALK inhibitor 0%, rTrxR1 inhibitor 16µM* and TrxR1 substrate -15%[57.1 µM].
For C/C=C\C=C/C(=O)Nc1cccc(C2=NOC3(C2)C[C@@H](C(N)=O)N(C(=O)/C=C/C=C\C)C3)c1 (stereo not given in full) the results were PI4K2A block inconclusive, GALK inhibitor -2%, rTrxR1 inhibitor 7.1µM* and TrxR1 substrate 12%[57.1 µM].
`CCCCCCCCCCCNC(=O)c1ccoc1C` gave PI4K2A block -12, GALK inhibitor -3%, rTrxR1 inhibitor 20µM* and TrxR1 substrate -5%.
`Cc1nn(C(C)C(=O)NCCCN2CCCCCC2)c(=O)c2c1sc1ccccc12` (stereo not given) gave PI4K2A block 8, GALK inhibitor -13%, rTrxR1 inhibitor 50µM* and TrxR1 substrate 2%.
For c1ccc2c(c1)Cn1c-2nc2ccccc21 the results were PI4K2A block -53*, GALK inhibitor 9%, rTrxR1 inhibitor -1% and TrxR1 substrate 28%.
Screening CCCCCCN1C=CC(=C2C(=O)c3ccccc3C2=O)C=C1 returned PI4K2A block -9, GALK inhibitor 7%, rTrxR1 inhibitor 25% and TrxR1 substrate 6%.
`CCOC(=O)c1c(C)n(C(=O)c2ccco2)c(=O)n1C(=O)c1ccco1` gave PI4K2A block 1, GALK inhibitor 3%, rTrxR1 inhibitor 40µM* and TrxR1 substrate -4%.
For O=C(NC(=S)Nc1ccc(S(=O)(=O)Nc2nccs2)cc1)c1cccnc1 the results were PI4K2A block 3, GALK inhibitor 8%, rTrxR1 inhibitor -48% and TrxR1 substrate 10%[57.1 µM].
COc1cccc(N2CC(NC(=O)COc3ccc4ccccc4c3)CC2=O)c1 (stereo not given) was read as PI4K2A block 0, rTrxR1 inhibitor 9%[57.1 µM] and TrxR1 substrate -5%[57.1 µM].
For CC1(c2nnc(Cc3ccccc3)o2)CC(c2ccc(Cl)cc2)=NO1 (stereo not given) the results were PI4K2A block 1, rTrxR1 inhibitor -1%[57.1 µM] and TrxR1 substrate -5%.
